Where “and” joins values, the source holds several entries; their conditions need not be identical. Equal entries are not always repeated. About 2,000 (36%) of roughly 5,500 compounds were called active. Roughly 18% stayed inconclusive and do not appear here. No stated cut-off is given here; in the data, active means normalized growth mostly below about 0.91 (no sharp cut-off); inconclusive means no clear call, values can overlap the other calls; inactive means mostly above about 0.92. The list shows a part of the results.
Assay: chemical genetic growth profiling, strain panel (AID 1159580);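 further: tested at 20 µM; growth read once vehicle control cultures reached saturation at 30 °C; 1 = growth at the plate median or of vehicle wells; lower values mean less growth of the strain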
Details: S. cerevisiae deletion strains, growth OD

Measured: normalized growth

C=C1c2cccc(O)c2C(O)=C2C(=O)[C@]3(O)C(O)=C(C(N)=O)C(=O)[C@@H](N(C)C)[C@@H]3[C@@H](O)[C@H]12
inactive: locus YAL013W, strain DEP1, active compounds read low 0.997 | locus YAL021C, strain ccr4, active compounds read low 1.02 | locus YAL026C, strain drs2, active compounds read low 1.01 | locus YAL030W, strain snc1, active compounds read low 1.01 | locus YBL061C, strain skt5, active compounds read low 1.01 | locus YBR009C, strain hhf1, active compounds read low 1 | locus YBR021W, strain FUR4, active compounds read low 1.01 | locus YBR023C, strain chs3, active compounds read low 1 | locus YBR171W, strain sec66, active compounds read low 1.02 | locus YBR229C, strain ROT2, active compounds read low 0.987 | locus YBR231C, strain swc5, active compounds read low 1.02 | locus YBR279W, strain paf1, active compounds read low 1.01 | locus YCL011C, strain gbp2, active compounds read low 1.01 | locus YCL016C, strain dcc1, active compounds read low 1.02 | locus YCL029C, strain bik1, active compounds read low 0.965 | locus YCL061C, strain MRC1, active compounds read low 1.02 | locus YCL069W, strain vba3, active compounds read low 1.01 | locus YCR088W, strain abp1, active compounds read low 0.997 | locus YDL005C, strain med2, active compounds read low 1.02 | locus YDL035C, strain GPR1, active compounds read low 0.98 | locus YDL040C, strain nat1, active compounds read low 1.02 | locus YDL074C, strain BRE1, active compounds read low 0.962 | locus YDL101C, strain DUN1, active compounds read low 0.978 | locus YDL134C, strain PPH21, active compounds read low 1.01 | locus YDL185W, strain tfp1, active compounds read low 0.925 | locus YDL192W, strain arf1, active compounds read low 0.971 | locus YDR001C, strain nth1, active compounds read low 1.01 | locus YDR069C, strain doa4, active compounds read low 1.01 | locus YDR101C, strain arx1, active compounds read low 0.957 | locus YDR137W, strain rgp1, active compounds read low 0.927 | locus YDR150W, strain NUM1, active compounds read low 0.99 | locus YDR159W, strain sac3, active compounds read low 1.01 | locus YDR162C, strain NBP2, active compounds read low 0.981 | locus YDR195W, strain ref2 0.997 | locus YDR297W, strain sur2, active compounds read low 1.01 | locus YDR318W, strain mcm21, active compounds read low 0.975 | locus YDR334W, strain swr1, active compounds read low 1.01 | locus YDR335W, strain msn5, active compounds read low 1.01 | locus YDR388W, active compounds read low 0.991 | locus YDR392W, strain spt3, active compounds read low 0.957 | locus YDR502C, strain sam2, active compounds read low 1 | locus YEL003W, strain gim4, active compounds read low 1 | locus YEL037C, strain rad23, active compounds read low 1.01 | locus YEL061C, strain CIN8 (second series), active compounds read low 1.01 | locus YEL061C, strain CIN8, active compounds read low 0.988 | locus YER015W, strain faa2, active compounds read low 0.991 | locus YER016W, strain bim1, active compounds read low 0.946 | locus YER110C, active compounds read low 0.997 | locus YER111C, strain swi4, active compounds read low 1.01 | locus YER155C, strain BEM2 (second series), active compounds read low 0.966 | locus YER155C, strain BEM2, active compounds read low 1.01 | locus YER167W, strain BCK2, active compounds read low 0.992 | locus YFR010W, strain ubp6, active compounds read low 1.02 | locus YGL078C, strain dbp3, active compounds read low 0.993 | locus YGL086W, strain mad1, active compounds read low 0.993 | locus YGL167C, strain pmr1, active compounds read low 1.02 | locus YGL173C, strain kem1, active compounds read low 1.01 | locus YGL227W, strain vid30, active compounds read low 1.01 | locus YGL240W, strain doc1, active compounds read low 1.03 | locus YGL248W, strain PDE1, active compounds read low 0.979 | locus YGL253W, strain hxk2, active compounds read low 1.01 | locus YGR078C, strain PAC10, active compounds read low 0.928 | locus YGR135W, strain pre9, active compounds read low 0.987 | locus YGR229C, strain SMI1, active compounds read low 0.947 | locus YGR252W, strain gcn5, active compounds read low 1.11 | locus YHR013C, strain ard1, active compounds read low 1.02 | locus YHR027C, strain rpn1, active compounds read low 1.01 | locus YHR030C, strain SLT2, active compounds read low 0.994 and 0.979 | locus YHR079C, strain IRE1 (second series), active compounds read low 0.982 | locus YHR079C, strain IRE1, active compounds read low 0.978 | locus YHR094C, strain hxt1, active compounds read low 0.992 | locus YHR129C, strain ARP1, active compounds read low 0.982 | locus YHR142W, strain chs7, active compounds read low 1.05 | locus YHR200W, strain rpn10, active compounds read low 0.97 | locus YIL066C, strain RNR3, active compounds read low 0.948 | locus YIL073C, strain SPO22, active compounds read low 0.945 | locus YIL125W, strain kgd1, active compounds read low 0.989 | locus YIR030C, strain dcg1, active compounds read low 1 | locus YJL092W, strain hpr5, active compounds read low 1.01 | locus YJL095W, strain BCK1 (second series), active compounds read low 1.02 | locus YJL095W, strain BCK1, active compounds read low 0.899 and 0.972 | locus YJL115W, strain asf1, active compounds read low 1.03 | locus YJL129C, strain trk1, active compounds read low 1.04 | locus YJL134W, strain LCB3, active compounds read low 0.992 | locus YJL154C, strain vps35, active compounds read low 1.04 | locus YJL164C, strain tpk1, active compounds read low 0.983 | locus YJL166W, strain qcr8, active compounds read low 1.02 | locus YJL168C, strain set2, active compounds read low 0.982 | locus YJL187C, strain SWE1 (second series), active compounds read low 0.929 | locus YJR043C, strain POL32, active compounds read low 0.923 | locus YJR066W, strain TOR1, active compounds read low 0.913

Reference: PubChem BioAssay AID1159580 (chemical genetic matrix, 2015)
